The supplement of paper PMC12067093, “Discovery and optimisation of a covalent ligand for TRIM25 and its application to targeted protein ubiquitination” (Chemical Science, 2025)
Of roughly 21,000 targets only a part is listed; those with the largest changes were picked by preference.

Compound: Cc1cc(ccc1-c1ccccc1)C(=O)N1CCCN(CC1)C(=O)CCl [compound 10]
Assay: probe-labelled cysteine peptide fold change vs DMSO (competition) (log2 fold change); higher = less target engagement (more negative = stronger competition)
Details: THP-1, incubation time: 4 h
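Further: competitive profiling in live THP-1 cells: cysteine peptides tagged with an iodoacetamide desthiobiotin (IA-DTB) probe, intensity after compound treatment relative to DMSO-treated cells.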

Target	probe-labelled cysteine peptide fold change (10 µM)	probe-labelled cysteine peptide fold change (50 µM)
PRMT5_O14744_622_KVWYEWAVTAPVCSAIHNPTGR (UniProt O14744)	-0.0156	0.0576
PUM1_Q14671_980_CIECVQPQSLQFIIDAFK (UniProt Q14671)	0.213	-0.0133
RAB10_P61026_124_CDMDDK (UniProt P61026)	-0.104	0.0844
RB1CC1_Q8TDY2_603_VPLLCDFEPLHQHVLALHNLVK (UniProt Q8TDY2)	-0.156	-1.09
PUS7_Q96PZ0_319_CLMNFK (UniProt Q96PZ0)	-0.0229	-0.239
PSME1_Q06323_101_KKGEDEDKGPPCGPVNCNEK (UniProt Q06323)	-0.428	-1.54
RNF113A_O15541_202_WDYQPDICK<|>RNF113B_Q8IZP6_196_WDYQPDICK (UniProt Q8IZP6+O15541)	-0.0623	-0.145
RANBP2_P49792_1243_ICANHYISPDMK (UniProt P49792)	0.0568	0.0875
PRMT9_Q6P2P2_290_GESANCEK (UniProt Q6P2P2)	-0.112	-0.0837
PRKDC_P78527_2342_KNILEESLCELVAK (UniProt P78527)	-0.182	-0.0562
PTPRC_P08575_610_SCNLDEQQELVERDDEK (UniProt P08575)	-0.427	-1.12
RHOG_P84095_18_TCLLICYTTNAFPK (UniProt P84095)	-0.108	0.0979
RECQL4_O94761_814_DGQPAHCHLFLQPQGEDLR (UniProt O94761)	-0.0251	-0.0847
R3HCC1_Q9Y3T6_5_ALLCLDGVFLSSAENDFVHR (UniProt Q9Y3T6+R3HCC1)	0.242	0.0812
PRKCQ_Q04759_193_QCNAAIHK (UniProt Q04759)	-0.474	-0.576
RGMB_Q6NW40_226_ITIIFKAHHECTDQK (UniProt Q6NW40)	-0.0752	-1.11
PRPF4_O43172_441_RCVYTIPAHQNLVTGVK (UniProt O43172)	-0.0522	-0.2
PRR14L_Q5THK1_1503_AQDPSSAGCDQIHGAFAK (UniProt Q5THK1)	-0.388	-1.59
RANBP2_P49792_2982_VCANHVITK (UniProt P49792)	0.0357	0.111
RGPD3_A6NKT7_349_GEAGQNLLEMMACDR<|>RGPD1_P0DJD0_340_GEAGQNLLEMMACDR<|>RGPD2_P0DJD1_348_GEAGQNLLEMMACDR<|>RANBP2_P49792_348_GEAGQNLLEMMACDR<|>RGPD4_Q7Z3J3_349_GEAGQNLLEMMACDR (UniProt Q7Z3J3+P49792+P0DJD1+P0DJD0+A6NKT7)	-0.0339	0.0903
PTPN12_Q05209_164_ISCEDEQAR (UniProt Q05209)	0.159	0.15
RGS14_O43566_183_ECLLAEAEGR (UniProt O43566)	-0.0353	0.16

Target	probe-labelled cysteine peptide fold change (10 µM)	probe-labelled cysteine peptide fold change (50 µM)
PTPN1_P18031_344_EETQEDKDCPIKEEK (UniProt P18031)	-0.593	-1.57
RABGEF1_Q9UJ41_359_DLSIEEQSECAQDFYHNVAER (UniProt Q9UJ41)	-0.389	-0.123
RNF114_Q9Y508_160_NFDQEGLVEHCK (UniProt Q9Y508)	0.0873	0.126
PRKDC_P78527_1742_FNNYVDCMK (UniProt P78527)	0.239	-0.0715
RHOT2_Q8IXI1_185_QLRPACAQALTR (UniProt Q8IXI1)	-0.151	0.0492
PRKCSH_P14314_39_GVSLTNHHFYDESKPFTCLDGSATIPFDQVNDDYCDCK (UniProt P14314)	-0.151	-1.07
RABGAP1L_Q5R372_665_NNFEDLHCK (UniProt Q5R372)	0.206	0.197
RBBP5_Q15291_100_LVSASTDNIVSQWDVLSGDCDQR (UniProt Q15291)	0.121	0.0651
PRKDC_P78527_1335_CTVVVR (UniProt P78527)	0.00715	0.101
RBM4B_Q9BQ04_107_FEEYGPVIECDIVK<|>RBM4_Q9BWF3_107_FEEYGPVIECDIVK (UniProt Q9BWF3+Q9BQ04)	0.566	0.744
PSME4_Q14997_718_QGYTLSCNLLHHLLR (UniProt Q14997)	0.366	0.173
RANBP9_Q96S59_707_QPPLALAMGQATQCLGLMAR (UniProt Q96S59)	0.193	0.216
PSME4_Q14997_637_CCPEESLK (UniProt Q14997)	-0.0784	-0.446
PREX1_Q8TCU6_836_LSLCEDSPMVTLTVDNVHLEHGVVYEYVSTAGVR (UniProt Q8TCU6)	-0.0714	0.185
PRKCI_P41743_137_LYCANGHTFQAK (UniProt P41743)	-0.00179	0.0748
RANBP2_P49792_707_AEDIENDALSPEEQEECK (UniProt P49792)	0.0365	0.0945
PRKCD_Q05655_127_VLMSVQYFLEDVDCK (UniProt Q05655)	-0.226	-0.31
RNF123_Q5XPI4_1277_ACINQHLMNNK (UniProt Q5XPI4)	-0.0494	-0.231
PXN_P49023_505_ECFTPFVNGSFFEHDGQPYCEVHYHER (UniProt P49023)	0.192	0.386
RASSF5_Q8WWW0_225_NCLGMK (UniProt Q8WWW0)	-0.275	-0.844
PRXL2A_Q9BRX8_88_RPGCFLCR (UniProt Q9BRX8)	-2.04	-2.18
PRPF6_O94906_837_KCEHDPHVLLAVAK (UniProt O94906)	-0.315	0.18

Target	probe-labelled cysteine peptide fold change (10 µM)	probe-labelled cysteine peptide fold change (50 µM)
PYCR1_P32322_262_SLLINAVEASCIR (UniProt P32322)	0.0279	0.0718
RACGAP1_Q9H0H5_419_VDDIHAICSLLK (UniProt Q9H0H5)	0.00786	0.00467
PXN_P49023_523_ECFTPFVNGSFFEHDGQPYCEVHYHER (UniProt P49023)	0.032	0.12
PSMC1_P62191_58_LPLVTPHTQCR (UniProt P62191)	-0.0192	0.104
RCCD1_A6NED2_139_LPLLPCAR (UniProt A6NED2)	-1.01	-1.9
RBM34_P42696_196_TVFVGNLPVTCNK (UniProt P42696)	0.0157	-0.186
PRKDC_P78527_1364_DLCNTHLMR (UniProt P78527)	-0.0526	-0.0393
PRPF19_Q9UMS4_5+16_SLICSISNEVPEHPCVSPVSNHVYER (UniProt Q9UMS4)	0.0585	0.103
RFXANK_O14593_205_CVEALLAR (UniProt O14593)	0.0175	-0.265
RHOC_P08134_16_KLVIVGDGACGK<|>RHOA_P61586_16_KLVIVGDGACGK (UniProt P61586+P08134)	-0.0365	-0.193
RIF1_Q5UIP0_2450_LSCMANSVIK (UniProt Q5UIP0)	-0.0942	-0.14
RARS_P54136_34_NCGCLGASPNLEQLQEENLK (UniProt P54136)	-0.247	-1.27
PRKCD_Q05655_261+264_CEDCGMNVHHK (UniProt Q05655)	-0.702	-1.69
QSOX1_O00391_110_AWRPALYLAALDCAEETNSAVCR (UniProt O00391)	-0.147	-0.174
RNF114_Q9Y508_64_KPVCGVCR (UniProt Q9Y508)	0.0642	-0.0371
RFC3_P40938_32_NLVQCGDFPHLLVYGPSGAGK (UniProt P40938)	-0.122	0.124
PSMB8_P28062_7_ALLDVCGAPR (UniProt P28062)	-0.068	-0.273
RCHY1_Q96PM5_43_LCHDNNEDHQLDR (UniProt Q96PM5)	0.344	2.12
RARS2_Q5T160_479_LHSLEETFGCGYLNDFNTACLQEPQSVSILQHLLR (UniProt Q5T160)	-0.037	0.0628
PTPN11_Q06124_318_CNNSKPK (UniProt Q06124)	-0.31	-1.11
RLF_Q13129_400_TIACLLPEDLEVRR (UniProt Q13129)	-0.0742	-0.58
RET_P07949_987_LMLQCWK (UniProt P07949)	0.0807	0.122
